In publication PMC11006913:

Key:
Assay in all cases: PBM; 200 nM protein, PBS
Conditions in all cases: dsDNA, one strand shown
HESX1 [1] = molecular target: HESX1 (Homo sapiens, UniProt Q9UBX0 95-180, R165K)
SHOX [2] = molecular target: SHOX (Homo sapiens, UniProt O15266 103-189)
ALX4 [3] = molecular target: ALX4 (Homo sapiens, UniProt Q9H161 200-286)
PRRX1 [4] = molecular target: PRRX1 (Homo sapiens, UniProt P54821 80-166, F113S)
ALX4 [5] = molecular target: ALX4 (Homo sapiens, UniProt Q9H161 200-286, Q225E)
ALX4 (Homo sapiens, UniProt Q9H161 200-286, Q225E), sequence (Q9H161 200-286 Q225E): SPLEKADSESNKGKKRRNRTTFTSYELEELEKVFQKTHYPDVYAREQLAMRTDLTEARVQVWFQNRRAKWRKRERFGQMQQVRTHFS

HESX1 [6] = molecular target: HESX1 (Homo sapiens, UniProt Q9UBX0 95-180)
HESX1 (Homo sapiens, UniProt Q9UBX0 95-180), sequence (Q9UBX0 95-180): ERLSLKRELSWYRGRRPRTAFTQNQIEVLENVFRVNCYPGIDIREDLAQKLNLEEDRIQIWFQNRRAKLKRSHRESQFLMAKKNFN

MSX2 [7] = molecular target: MSX2 (Homo sapiens, UniProt P35548 130-214, R199I)
MSX2 (Homo sapiens, UniProt P35548 130-214, R199I), sequence (P35548 130-214 R199I): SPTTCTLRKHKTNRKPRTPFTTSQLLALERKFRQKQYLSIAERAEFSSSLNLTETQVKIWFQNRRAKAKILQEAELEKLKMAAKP

ALX1 [8] = molecular target: ALX1 (Homo sapiens, UniProt Q15699 118-204, L144V)
ALX1 (Homo sapiens, UniProt Q15699 118-204, L144V), sequence (Q15699 118-204 L144V): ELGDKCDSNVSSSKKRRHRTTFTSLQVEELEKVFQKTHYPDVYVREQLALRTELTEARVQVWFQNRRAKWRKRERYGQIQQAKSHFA

SHOX [9] = molecular target: SHOX (Homo sapiens, UniProt O15266 103-189, R173C)
SHOX (Homo sapiens, UniProt O15266 103-189, R173C), sequence (O15266 103-189 R173C): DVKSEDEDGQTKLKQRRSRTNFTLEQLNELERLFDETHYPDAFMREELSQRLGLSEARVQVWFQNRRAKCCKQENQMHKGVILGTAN

ALX1 [10] = molecular target: ALX1 (Homo sapiens, UniProt Q15699 118-204, L144R)
ALX1 (Homo sapiens, UniProt Q15699 118-204, L144R), sequence (Q15699 118-204 L144R): as the sequence (Q15699 118-204 L144V) above, with V27R counted along it

PROP1 [11] = molecular target: PROP1 (Homo sapiens, UniProt O75360 56-141)
PROP1 (Homo sapiens, UniProt O75360 56-141), sequence (O75360 56-141): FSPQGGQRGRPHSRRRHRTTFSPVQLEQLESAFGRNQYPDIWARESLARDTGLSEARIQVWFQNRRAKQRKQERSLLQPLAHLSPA

HESX1 [12] = molecular target: HESX1 (Homo sapiens, UniProt Q9UBX0 95-180, R109Q)
HESX1 (Homo sapiens, UniProt Q9UBX0 95-180, R109Q), sequence (Q9UBX0 95-180 R109Q): as the sequence (Q9UBX0 95-180) above, with R15Q counted along it

PROP1 [13] = molecular target: PROP1 (Homo sapiens, UniProt O75360 56-141, R99H)
PROP1 (Homo sapiens, UniProt O75360 56-141, R99H), sequence (O75360 56-141 R99H): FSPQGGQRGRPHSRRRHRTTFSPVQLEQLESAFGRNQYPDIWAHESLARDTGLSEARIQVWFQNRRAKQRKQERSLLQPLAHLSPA

ALX3 = ALX3 (Homo sapiens, UniProt O95076 139-225, L168Q)
ALX3, sequence (O95076 139-225 L168Q): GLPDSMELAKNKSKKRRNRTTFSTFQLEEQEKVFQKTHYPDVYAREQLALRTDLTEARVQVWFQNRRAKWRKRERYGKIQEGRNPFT

HESX1 [14] = molecular target: HESX1 (Homo sapiens, UniProt Q9UBX0 95-180, P111T)
HESX1 (Homo sapiens, UniProt Q9UBX0 95-180, P111T), sequence (Q9UBX0 95-180 P111T): as the sequence (Q9UBX0 95-180) above, with P17T counted along it

PROP1 [15] = molecular target: PROP1 (Homo sapiens, UniProt O75360 56-141, F88S)
PROP1 (Homo sapiens, UniProt O75360 56-141, F88S), sequence (O75360 56-141 F88S): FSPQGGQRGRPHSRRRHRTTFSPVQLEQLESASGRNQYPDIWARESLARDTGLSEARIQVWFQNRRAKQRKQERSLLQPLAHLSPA

MSX2 [16] = molecular target: MSX2 (Homo sapiens, UniProt P35548 130-214, F161Y)
MSX2 (Homo sapiens, UniProt P35548 130-214, F161Y), sequence (P35548 130-214 F161Y): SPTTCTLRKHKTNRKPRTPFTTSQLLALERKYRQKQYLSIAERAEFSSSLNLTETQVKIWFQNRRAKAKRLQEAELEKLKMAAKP

HESX1 [17] = molecular target: HESX1 (Homo sapiens, UniProt Q9UBX0 95-180, F115L)
HESX1 (Homo sapiens, UniProt Q9UBX0 95-180, F115L), sequence (Q9UBX0 95-180 F115L): as the sequence (Q9UBX0 95-180) above, with F21L counted along it

ALX1 [18] = molecular target: ALX1 (Homo sapiens, UniProt Q15699 118-204)
ALX1 (Homo sapiens, UniProt Q15699 118-204), sequence (Q15699 118-204): as the sequence (Q15699 118-204 L144V) above, with V27L counted along it

PRRX1 [19] = molecular target: PRRX1 (Homo sapiens, UniProt P54821 80-166)
PRRX1 (Homo sapiens, UniProt P54821 80-166), sequence (P54821 80-166): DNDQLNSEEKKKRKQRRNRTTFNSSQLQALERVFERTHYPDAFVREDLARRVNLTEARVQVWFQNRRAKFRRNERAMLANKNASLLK

HESX1 (Homo sapiens, UniProt Q9UBX0 95-180, R165K), sequence (Q9UBX0 95-180 R165K): as the sequence (Q9UBX0 95-180) above, with R71K counted along it
PRRX1 (Homo sapiens, UniProt P54821 80-166, F113S), sequence (P54821 80-166 F113S): as the sequence (P54821 80-166) above, with F34S counted along it
SHOX (Homo sapiens, UniProt O15266 103-189), sequence (O15266 103-189): as the sequence (O15266 103-189 R173C) above, with C71R counted along it
ALX4 (Homo sapiens, UniProt Q9H161 200-286), sequence (Q9H161 200-286): as the sequence (Q9H161 200-286 Q225E) above, with E26Q counted along it

CCAATTAC was tested. Which binding signal (HESX1 [1]) did it give?
The binding signal was 12.8 upbm affinity estimate (log intensity, higher = more binding, comparable within an allelic series).

And the binding signal (SHOX [2])?
The binding signal was 12.2 upbm affinity estimate (log intensity, higher = more binding, comparable within an allelic series).

What about the binding signal (ALX4 [3]) of the same sequence?
Its binding signal is 13.8 upbm affinity estimate (log intensity, higher = more binding, comparable within an allelic series).

What about the binding signal (PRRX1 [4]) of the same sequence?
The binding signal was 11.1 upbm affinity estimate (log intensity, higher = more binding, comparable within an allelic series).

And the binding signal (ALX4 [5])?
Its binding signal is 13.1 upbm affinity estimate (log intensity, higher = more binding, comparable within an allelic series).

What about the binding signal (HESX1 [6]) of the same sequence?
Its binding signal is 12.9 upbm affinity estimate (log intensity, higher = more binding, comparable within an allelic series).

And the binding signal (MSX2 [7])?
Its binding signal is 12.8 upbm affinity estimate (log intensity, higher = more binding, comparable within an allelic series).

What about the binding signal (ALX1 [8]) of the same sequence?
Its binding signal is 11.8 upbm affinity estimate (log intensity, higher = more binding, comparable within an allelic series).

What about the binding signal (SHOX [9]) of the same sequence?
Its binding signal is 9.4 upbm affinity estimate (log intensity, higher = more binding, comparable within an allelic series).

What about the binding signal (ALX1 [10]) of the same sequence?
The binding signal was 11.4 upbm affinity estimate (log intensity, higher = more binding, comparable within an allelic series).

What about the binding signal (PROP1 [11]) of the same sequence?
Its binding signal is 11.5 upbm affinity estimate (log intensity, higher = more binding, comparable within an allelic series).

And the binding signal (HESX1 [12])?
The binding signal was 9.36 upbm affinity estimate (log intensity, higher = more binding, comparable within an allelic series).

What about the binding signal (PROP1 [13]) of the same sequence?
Its binding signal is 11.7 upbm affinity estimate (log intensity, higher = more binding, comparable within an allelic series).

What about the binding signal (ALX3) of the same sequence?
Its binding signal is 10.6 upbm affinity estimate (log intensity, higher = more binding, comparable within an allelic series).

What about the binding signal (HESX1 [14]) of the same sequence?
The binding signal was 11.3 upbm affinity estimate (log intensity, higher = more binding, comparable within an allelic series).

What about the binding signal (PROP1 [15]) of the same sequence?
Its binding signal is 7.57 upbm affinity estimate (log intensity, higher = more binding, comparable within an allelic series).

What about the binding signal (MSX2 [16]) of the same sequence?
Its binding signal is 13.5 upbm affinity estimate (log intensity, higher = more binding, comparable within an allelic series).

And the binding signal (HESX1 [17])?
The binding signal was 7.75 upbm affinity estimate (log intensity, higher = more binding, comparable within an allelic series).

And the binding signal (ALX1 [18])?
Its binding signal is 12.5 upbm affinity estimate (log intensity, higher = more binding, comparable within an allelic series).

And the binding signal (PRRX1 [19])?
The binding signal was 13.4 upbm affinity estimate (log intensity, higher = more binding, comparable within an allelic series).

For CCTTCGAG, which binding signal (HESX1 [1]) is on record?
The binding signal was 6.45 upbm affinity estimate (log intensity, higher = more binding, comparable within an allelic series).

And the binding signal (SHOX [2])?
Its binding signal is 7.09 upbm affinity estimate (log intensity, higher = more binding, comparable within an allelic series).

And the binding signal (HESX1 [6])?
Its binding signal is 6.39 upbm affinity estimate (log intensity, higher = more binding, comparable within an allelic series).

What about the binding signal (SHOX [9]) of the same sequence?
The binding signal was 7.23 upbm affinity estimate (log intensity, higher = more binding, comparable within an allelic series).

And the binding signal (HESX1 [12])?
The binding signal was 6.55 upbm affinity estimate (log intensity, higher = more binding, comparable within an allelic series).

What about the binding signal (HESX1 [14]) of the same sequence?
The binding signal was 6.56 upbm affinity estimate (log intensity, higher = more binding, comparable within an allelic series).

What about the binding signal (HESX1 [17]) of the same sequence?
The binding signal was 6.63 upbm affinity estimate (log intensity, higher = more binding, comparable within an allelic series).

What does the source list for TAATTGGA?
binding signal (HESX1 [1]): 13.4 upbm affinity estimate (log intensity, higher = more binding, comparable within an allelic series); binding signal (SHOX [2]): 12.6 upbm affinity estimate (log intensity, higher = more binding, comparable within an allelic series); binding signal (ALX4 [3]): 14 upbm affinity estimate (log intensity, higher = more binding, comparable within an allelic series); binding signal (PRRX1 [4]): 11.4 upbm affinity estimate (log intensity, higher = more binding, comparable within an allelic series); binding signal (ALX4 [5]): 13.7 upbm affinity estimate (log intensity, higher = more binding, comparable within an allelic series); binding signal (HESX1 [6]): 13.3 upbm affinity estimate (log intensity, higher = more binding, comparable within an allelic series); binding signal (MSX2 [7]): 13 upbm affinity estimate (log intensity, higher = more binding, comparable within an allelic series); binding signal (ALX1 [8]): 12 upbm affinity estimate (log intensity, higher = more binding, comparable within an allelic series); binding signal (SHOX [9]): 9.96 upbm affinity estimate (log intensity, higher = more binding, comparable within an allelic series); binding signal (ALX1 [10]): 11.7 upbm affinity estimate (log intensity, higher = more binding, comparable within an allelic series); binding signal (PROP1 [11]): 11.8 upbm affinity estimate (log intensity, higher = more binding, comparable within an allelic series); binding signal (HESX1 [12]): 9.97 upbm affinity estimate (log intensity, higher = more binding, comparable within an allelic series); binding signal (PROP1 [13]): 12 upbm affinity estimate (log intensity, higher = more binding, comparable within an allelic series); binding signal (ALX3): 10.9 upbm affinity estimate (log intensity, higher = more binding, comparable within an allelic series); binding signal (HESX1 [14]): 11.9 upbm affinity estimate (log intensity, higher = more binding, comparable within an allelic series); binding signal (PROP1 [15]): 7.7 upbm affinity estimate (log intensity, higher = more binding, comparable within an allelic series); binding signal (MSX2 [16]): 13.6 upbm affinity estimate (log intensity, higher = more binding, comparable within an allelic series); binding signal (HESX1 [17]): 8.04 upbm affinity estimate (log intensity, higher = more binding, comparable within an allelic series); binding signal (ALX1 [18]): 12.7 upbm affinity estimate (log intensity, higher = more binding, comparable within an allelic series); binding signal (PRRX1 [19]): 13.4 upbm affinity estimate (log intensity, higher = more binding, comparable within an allelic series)

With ATAATTGG as the sequence, how does the binding signal (HESX1 [1]) read?
Its binding signal is 13.5 upbm affinity estimate (log intensity, higher = more binding, comparable within an allelic series).

And the binding signal (SHOX [2])?
The binding signal was 12.6 upbm affinity estimate (log intensity, higher = more binding, comparable within an allelic series).

And the binding signal (ALX4 [3])?
The binding signal was 14 upbm affinity estimate (log intensity, higher = more binding, comparable within an allelic series).

What about the binding signal (PRRX1 [4]) of the same sequence?
Its binding signal is 11.5 upbm affinity estimate (log intensity, higher = more binding, comparable within an allelic series).

And the binding signal (ALX4 [5])?
Its binding signal is 13.7 upbm affinity estimate (log intensity, higher = more binding, comparable within an allelic series).

And the binding signal (HESX1 [6])?
Its binding signal is 13.4 upbm affinity estimate (log intensity, higher = more binding, comparable within an allelic series).

And the binding signal (MSX2 [7])?
The binding signal was 13.1 upbm affinity estimate (log intensity, higher = more binding, comparable within an allelic series).

What about the binding signal (ALX1 [8]) of the same sequence?
Its binding signal is 12 upbm affinity estimate (log intensity, higher = more binding, comparable within an allelic series).

And the binding signal (SHOX [9])?
The binding signal was 9.98 upbm affinity estimate (log intensity, higher = more binding, comparable within an allelic series).

And the binding signal (ALX1 [10])?
The binding signal was 11.7 upbm affinity estimate (log intensity, higher = more binding, comparable within an allelic series).

And the binding signal (PROP1 [11])?
Its binding signal is 11.7 upbm affinity estimate (log intensity, higher = more binding, comparable within an allelic series).

What about the binding signal (HESX1 [12]) of the same sequence?
Its binding signal is 10 upbm affinity estimate (log intensity, higher = more binding, comparable within an allelic series).

What about the binding signal (PROP1 [13]) of the same sequence?
The binding signal was 12 upbm affinity estimate (log intensity, higher = more binding, comparable within an allelic series).

And the binding signal (ALX3)?
Its binding signal is 10.9 upbm affinity estimate (log intensity, higher = more binding, comparable within an allelic series).

What about the binding signal (HESX1 [14]) of the same sequence?
The binding signal was 12.1 upbm affinity estimate (log intensity, higher = more binding, comparable within an allelic series).

And the binding signal (PROP1 [15])?
The binding signal was 7.6 upbm affinity estimate (log intensity, higher = more binding, comparable within an allelic series).

And the binding signal (MSX2 [16])?
The binding signal was 13.7 upbm affinity estimate (log intensity, higher = more binding, comparable within an allelic series).

And the binding signal (HESX1 [17])?
Its binding signal is 8.41 upbm affinity estimate (log intensity, higher = more binding, comparable within an allelic series).

What about the binding signal (ALX1 [18]) of the same sequence?
The binding signal was 12.6 upbm affinity estimate (log intensity, higher = more binding, comparable within an allelic series).

What about the binding signal (PRRX1 [19]) of the same sequence?
The binding signal was 13.4 upbm affinity estimate (log intensity, higher = more binding, comparable within an allelic series).
